A number with no mark means an inactive call. The source made the active and inactive calls. Calls come from the whole dose curve; as a rule, active = well fitted curve in the direction sought with a large enough effect in the repeat runs; inconclusive = weak or mixed curves; inactive = flat fitted curve, though single readings scatter.
Assay: qHTS assay to test for compound auto fluorescence at 590 nm (red) in HEK293 cells (AID 720679)
Conditions: red autofluorescence 540/590 nm; series mostly up to 91.3 µM; fluorescence, % of fluorescent control: at the top concentration
Outline: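 Red channel, Ex/Em 540/590nm; signal expressed as equivalency to Rose Bengal sodium. HEK293, 2,000 cells/well, 10% dialyzed FBS; 23 nL compound pinned after 4-5 hr attachment; overnight 37C/5% CO2 before reading.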
% is set by controls: 0 for no effect and ±100 for the full control effect.

| SMILES | fluorescence, % of fluorescent control | outcome |
| --- | --- | --- |
| CCCc1nn(C)c2c(=O)[nH]c(-c3cc(S(=O)(=O)N4CCN(C)CC4)ccc3OCC)nc12 | -0.0003% [at 46 µM] |  |
| CO[C@@]1(NC(=O)CSC[C@@H](N)C(=O)O)C(=O)N2C(C(=O)O)=C(CSc3nnnn3C)CS[C@@H]21 | 0.0816% [at 46 µM] |  |
| CN(C)CCN(C)CCN(C)C | 0.568% |  |
| Cc1ccc(C(=O)Nc2ccc(S(=O)(=O)O)c3cc(S(=O)(=O)O)cc(S(=O)(=O)O)c23)cc1NC(=O)c1cccc(NC(=O)Nc2cccc(C(=O)Nc3cc(C(=O)Nc4ccc(S(=O)(=O)O)c5cc(S(=O)(=O)O)cc(S(=O)(=O)O)c45)ccc3C)c2)c1 | 0.0407% [at 46 µM] |  |
| C=C(C)C(=O)OCCOCCOCCOCCOC(=O)C(=C)C | -0.0681% |  |
| OCCCCCO | 0.0391% [at 95.7 µM] |  |
| CO[Si](C)(OC)c1ccccc1 | 0.0018% |  |
| CC1=NS(=O)(=O)c2cc(Cl)ccc2N1 | 0.0367% [at 46 µM] |  |
| CCOC(=O)CCC(=O)OCC | -0.275% |  |
| CC1(C)[C@@H]2CC[C@@]1(C)[C@H](O)C2 | -0.0861% |  |
| CCCC(C)C(=O)OCC (configuration not stated) | -0.0763% |  |
| CCCCS(=O)(=O)N[C@@H](Cc1ccc(OCCCCC2CCNCC2)cc1)C(=O)O | -0.0871% [at 46 µM] |  |
| c1coc(CNc2ncnc3nc[nH]c23)c1 | 0.323% |  |
| CCOC(=O)COc1cc(-n2ncc(C(F)(F)F)c(C)c2=O)c(F)cc1Cl | -0.173% |  |
| CC(C)CCCO | 0.0449% |  |
| CC(=O)N1C[C@H](O)C[C@H]1C(=O)O | -0.353% [at 46 µM] |  |
| O=S(=O)(O)c1cccc2c(S(=O)(=O)O)cccc12 | 0.0885% |  |
| C=CN1CCCCCC1=O | -0.0271% |  |

| SMILES | fluorescence, % of fluorescent control | outcome |
| --- | --- | --- |
| C[N+]1(C)[C@@H]2CC(OC(=O)[C@H](CO)c3ccccc3)C[C@H]1[C@@H]1O[C@@H]12 (some centres not stated) | -0.426% [at 46 µM] |  |
| CC(C)C[C@@H](N)C(=O)O | 0.394% [at 46 µM] |  |
| CCCCCCCCCCCCSC | -0.152% |  |
| C=CCOCC(O)CO (configuration not stated) | 0.187% |  |
| CC(=O)Oc1cccc(C)c1 | -0.223% [at 46 µM] |  |
| CC1=CCC(O)(C(C)C)CC1 (configuration not stated) | -0.376% |  |
| CCOC(=O)COC(=O)c1ccccc1C(=O)OCC | -0.0195% |  |
| COC(=O)Nc1ccc(Cl)c(Cl)c1 | -0.872% |  |
| CCCCCCC1CCC(=O)O1 (configuration not stated) | 0.105% [at 95.7 µM] |  |
| CC[C@H]1OC(=O)[C@H](C)[C@@H](O[C@H]2C[C@@](C)(OC)[C@@H](O)[C@H](C)O2)[C@H](C)[C@@H](O[C@@H]2O[C@H](C)C[C@H](N(C)C)[C@H]2O)[C@](C)(OC)C[C@@H](C)C(=O)[C@H](C)[C@@H](O)[C@]1(C)O |  | inactive |
| C=CC(C)(CCC=C(C)C)OC(=O)CC (configuration not stated) | -0.844% |  |
| CC(=O)c1ccc2ccccc2c1 | 0.0092% |  |
| CC(C)(C)C(=O)Oc1ccc(S(=O)(=O)Nc2ccccc2C(=O)NCC(=O)O)cc1 | 0.275% [at 46 µM] |  |
| CC(N)C12CC3CC(CC(C3)C1)C2 (configuration not stated) | -0.373% [at 46 µM] |  |
| O=C(O)c1cc(C(=O)O)cc(C(=O)O)c1 | -0.0601% [at 95.7 µM] |  |
| CCC(=O)OCc1ccccc1 | -0.197% |  |
| CC(C)C1CCC(O)CC1 (configuration not stated) | 0.086% |  |
| COc1cc(C(=O)OC(COCCC(C)C)CN2CCOCC2)cc(OC)c1OC (configuration not stated) | 0.0713% [at 46 µM] |  |

Assay: qHTS assay to test for compound auto fluorescence at 535 nm (green) in HEK293 cells (AID 720680)
Conditions: green autofluorescence 485/535 nm; series mostly up to 91.3 µM; fluorescence, % of fluorescein: at the top concentration

| SMILES | fluorescence, % of fluorescein | outcome |
| --- | --- | --- |
| CCCc1nn(C)c2c(=O)[nH]c(-c3cc(S(=O)(=O)N4CCN(C)CC4)ccc3OCC)nc12 | 0.041% [at 46 µM] |  |
| CO[C@@]1(NC(=O)CSC[C@@H](N)C(=O)O)C(=O)N2C(C(=O)O)=C(CSc3nnnn3C)CS[C@@H]21 | -0.0436% [at 46 µM] |  |
| CN(C)CCN(C)CCN(C)C | 0.0194% |  |
| Cc1ccc(C(=O)Nc2ccc(S(=O)(=O)O)c3cc(S(=O)(=O)O)cc(S(=O)(=O)O)c23)cc1NC(=O)c1cccc(NC(=O)Nc2cccc(C(=O)Nc3cc(C(=O)Nc4ccc(S(=O)(=O)O)c5cc(S(=O)(=O)O)cc(S(=O)(=O)O)c45)ccc3C)c2)c1 | 0.0492% [at 46 µM] |  |
| C=C(C)C(=O)OCCOCCOCCOCCOC(=O)C(=C)C | -0.0053% |  |
| OCCCCCO | -0.035% [at 95.7 µM] |  |
| CO[Si](C)(OC)c1ccccc1 | -0.0937% |  |
| CCOC(=O)CCC(=O)OCC | -0.0502% |  |
| CC1(C)[C@@H]2CC[C@@]1(C)[C@H](O)C2 | 0.0159% |  |
| CCCC(C)C(=O)OCC (configuration not stated) | 0.12% |  |
| CCCCS(=O)(=O)N[C@@H](Cc1ccc(OCCCCC2CCNCC2)cc1)C(=O)O | 0.0866% [at 46 µM] |  |
| c1coc(CNc2ncnc3nc[nH]c23)c1 | -0.0129% |  |
| CCOC(=O)COc1cc(-n2ncc(C(F)(F)F)c(C)c2=O)c(F)cc1Cl | 0.039% |  |
| CC(C)CCCO | -0.164% |  |
| CC(=O)N1C[C@H](O)C[C@H]1C(=O)O | -0.0083% [at 46 µM] |  |
| C[N+]1(C)[C@@H]2CC(OC(=O)[C@H](CO)c3ccccc3)C[C@H]1[C@@H]1O[C@@H]12 (some centres not stated) | -0.0574% [at 46 µM] |  |
| CCCCCCCCCCCCSC | 0.0084% |  |
| CC(=O)Oc1cccc(C)c1 | 0.169% [at 46 µM] |  |
| CCOC(=O)COC(=O)c1ccccc1C(=O)OCC | 0% |  |
| COC(=O)Nc1ccc(Cl)c(Cl)c1 | 0.0174% |  |
| CCCCCCC1CCC(=O)O1 (configuration not stated) | 0.0782% [at 95.7 µM] |  |
| CC[C@H]1OC(=O)[C@H](C)[C@@H](O[C@H]2C[C@@](C)(OC)[C@@H](O)[C@H](C)O2)[C@H](C)[C@@H](O[C@@H]2O[C@H](C)C[C@H](N(C)C)[C@H]2O)[C@](C)(OC)C[C@@H](C)C(=O)[C@H](C)[C@@H](O)[C@]1(C)O |  | inactive |
| C=CC(C)(CCC=C(C)C)OC(=O)CC (configuration not stated) | -0.0185% |  |
| CC(=O)c1ccc2ccccc2c1 | 0.0968% |  |
| O=C(O)c1cc(C(=O)O)cc(C(=O)O)c1 | 0.0146% [at 95.7 µM] |  |
| CCC(=O)OCc1ccccc1 | -0.0884% |  |

Source: PubChem BioAssay (Tox21)
